# From PubChem BioAssay (NCI)
# The panel holds about 83,000 compounds, 20% with a hit somewhere; the sample as a whole holds those more often.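 48-hour exposure, single concentration, 96-well plates; percent growth endpoint where 0 means no net growth. Active: below 10.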 Values without a mark were called inactive. The source made the active and inactive calls.
# What was measured:
# Assay in all cases: NCI-60 one-dose screen, 48 h (100 = growth as untreated, 0 = no growth, -100 = all killed)
# Conditions in all cases: 10 µM unless noted
# [1] = system: NCI-H23 lung
# [2] = system: NCI-H226 lung
# [3] = system: NCI-H322M lung
# [4] = system: HOP-62 NSCLC
# [5] = system: NCI-H460 lung
# [6] = system: NCI-H522 lung
# [7] = system: A549/ATCC NSCLC
# [8] = system: 786-0 renal
# [9] = system: COLO 205 colon
# [10] = system: DU-145 prostate
# [11] = system: K-562 leukemia
# [12] = system: MALME-3M melanoma
# [13] = system: MDA-MB-231 breast
# [14] = system: RXF 393 renal
# [15] = system: SF-268 CNS
# [16] = system: SF-295 CNS
# [17] = system: SF-539 CNS
# [18] = system: UACC-257 melanoma
# [19] = system: M14 melanoma
SMILES,growth [1],growth [2],growth [3],growth [4],growth [5],growth [6],growth [7],growth [8],growth [9],growth [10],growth [11],growth [12],growth [13],growth [14],growth [15],growth [16],growth [17],growth [18],growth [19]
CCCCn1cnc2c(SCc3ccc([N+](=O)[O-])cc3)nc(N)nc21,96.5%,85.6%,112%,95.2%,108%,73.9%,90.6%,79.5%,105%,123%,59.8%,130%,82.3%,106%,84.4%,122%,94.7%,97.5%,106%
COc1ccc(Cl)cc1Nc1nc(C(F)(F)F)ccc1C(=O)NN,39.9%,24.1%,4.64% (active),-30.8% (active),70.3%,12.9%,47.6%,2.09% (active),12.5%,40%,55.7%,8.85% (active),5.57% (active),-3.01% (active),26.4%,16.7%,31.2%,28.3%,38%
CC(C)C/C=C/C=C/C(=O)N[C@@H](CC(N)=O)C(=O)N[C@@H]1C(=O)N[C@H](c2ccc(O)cc2)C(=O)N[C@H](CCCN)C(=O)N[C@H]([C@@H](C)O)C(=O)N[C@H](c2ccc(O)cc2)C(=O)N[C@H](c2ccc(O)cc2)C(=O)N[C@H]([C@H](C)O)C(=O)N[C@H](Cc2ccccc2)C(=O)N[C@H](CCCN)C(=O)N[C@H](c2ccc(O[C@H]3O[C@@H](CO)[C@@H](O)[C@@H](O)[C@H]3O[C@@H]3O[C@H](CO)[C@H](O)[C@H](O)[C@@H]3O)cc2)C(=O)N[C@H]([C@H](C)O)C(=O)N[C@H](c2ccc(O)cc2)C(=O)NCC(=O)N[C@H](CC(C)C)C(=O)N[C@H](C)C(=O)N[C@H](c2ccc(O)c(Cl)c2)C(=O)O[C@@H]1C(N)=O,39.5%,68.6%,57.5%,53.4%,15.6%,78.1%,91.8%,-48.7% (active),101%,90.6%,30.8%,23.4%,-4.62% (active),44.9%,59.9%,20.1%,4.24% (active),6.54% (active),44.4%
Fc1ccc(-c2cnc3nonc3n2)c(F)c1,88.7%,102%,98.4%,93.7%,107%,84%,109%,104%,92.5%,100%,68%,105%,78%,111%,84.8%,109%,98.6%,96.6%,97.2%
C=CCN(CC#N)CC=C,106%,95.5%,106%,98.5%,115%,97.7%,101%,107%,113%,112%,102%,109%,111%,112%,114%,108%,102%,99.5%,102%
CCCCCCCCCCCCCCCCCC1=NCCN1CCO,77.1%,106%,88.4%,81%,18.7%,80.8%,64.2%,75.6%,84.8%,78.7%,64.6%,129%,58.8%,87.9%,78.4%,90%,78.4%,84.4%,84.1%
CC(C)(C)[Si](C)(C)OC1[C@@H](O[Si](C)(C)C(C)(C)C)[C@@H](CNC(=O)NC(=O)NC(=O)CI)O[C@H]1n1cnc2c(NC(=O)Nc3ccccc3)ncnc21 (stereo not given in full),-51.8% (active),108%,111%,2.91% (active),78.8%,-80.4% (active),65.5%,7.17% (active),45.2%,90.7%,52.3%,-83.3% (active),-49.7% (active),-5.13% (active),26.4%,-56.8% (active),-63.2% (active),105%,73.1%
CN(C)CCCN1c2ccccc2CCc2ccccc21,129%,104%,108%,82.2%,113%,88.2%,95.8%,95.7%,78%,113%,94.9%,151%,79%,78.6%,95.1%,106%,117%,103%,128%
CNC1=C([N+](=O)[O-])C(c2ccccc2O)C(C#N)=C(c2cccs2)O1 (stereo not given),99.1%,97.5%,98.6%,88%,105%,7.12% (active),99.7%,93.2%,101%,103%,63.8%,52.8%,93.8%,89.7%,96.3%,102%,95.6%,78.3%,93.4%
O=C(/C=C/c1ccccc1)c1c[nH]c2ccccc2c1=O,9.55% (active),8.22% (active),-7.62% (active),23.6%,-32.8% (active),0.426% (active),3.17% (active),4.48% (active),0.617% (active),7.22% (active),11.1%,43.6%,-1.53% (active),18.1%,-14.1% (active),-51.7% (active),-24.5% (active),58.9%,-24% (active)
CCC1N=C(N)N=C(N)N1c1ccc(Cl)cc1 (stereo not given),89.4%,96.5%,90.4%,102%,39.1%,90.9%,38%,58.6%,121%,105%,57.1%,61.6%,99.5%,89.3%,77.2%,88.9%,109%,88.1%,79.7%
CC(C)(C)OC[C@@H]1N=C(c2ccc(Br)cc2)Nc2nc3ccccn3c2C1=O,71.5%,78.1%,84.8%,54.5%,41.3%,33.4%,51.6%,94.2%,62.7%,82.7%,25.3%,51.5%,61.5%,61.6%,74.3%,30.9%,75.7%,62.3%,46.4%
O=C(N/N=C/c1ccc([N+](=O)[O-])cc1)c1ccccc1Nc1ccnc(C(F)(F)F)c1,62.3%,70.8%,83.3%,48.8%,94.3%,67.9%,82%,81.8%,103%,98.6%,78%,86%,70.4%,91.7%,86.2%,83.8%,84.3%,79.4%,101%
COc1cc(CN2CCC(N3CCCC3=O)c3ccccc32)cc(OC)c1OC (stereo not given),63%,85.9%,87.9%,95.5%,89.4%,55.3%,80.7%,80.4%,106%,108%,46%,71.9%,90.4%,112%,91.6%,79.3%,93.7%,72.2%,92.9%
COc1ccc(-c2nc(SCCC(C)C)nc(Nc3ccc(C(=O)O)cc3)c2C#N)cc1,92.4%,91.4%,88.1%,95.7%,89.5%,69.2%,67.2%,97%,104%,93.2%,67.8%,-52% (active),98%,90.1%,89.4%,80.5%,91.3%,95.2%,102%
